Source: PubChem
Shown are actives, neighbours in structure and some others; about 8.6% of the full set was active somewhere.
MARV entry inh – qHTS for Inhibitors of binding or entry into cells for Marburg Virus; actives 6.5% (n = 18,000); Potency, µM (titrated, usually from 49.2 µM), hits mostly inhibitors; Marburg virus pseudotype entry/binding inhibition, cell-based
LASV entry inh – qHTS for Inhibitors of binding or entry into cells for Lassa Virus. actives 4.1% (n = 18,000). Lassa virus pseudotyped entry inhibition, cell-based qHTS. Potency, µM (highest dose often 49.2 µM), usual class: inhibitors. AID 720533, 2013
Large screens that a line does not name were inactive; ! = not active in a repeat. Calls come from the whole dose curve; tested in HEK293 cells.

CCN1CCN(c2cc(-c3ccc(F)cc3)c3c(n2)CCCCCC3)CC1	MARV entry inh 7.9µM, LASV entry inh 13µM
CCN(CC)CCOc1ccccc1OC	none
Cc1ccc(C)c(CN2CCC3(CCC(CNC(=O)c4ccnn4C)O3)CC2)c1 (centres undefined)	MARV entry inh inconclusive
NC(=O)Cc1ccccc1Oc1nccc(-c2c(-c3ccc(F)cc3)ncn2C2CCNCC2)n1	MARV entry inh inconclusive
CC1(S(=O)(=O)O)CC(=O)c2ccccc2C1=O (centres undefined)	MARV entry inh 14µM, LASV entry inh 25µM
O=S(=O)(CCOCc1ccc(-c2ccc3ncnc(Nc4ccc(OCc5cccc(F)c5)c(Cl)c4)c3c2)o1)c1ccccc1	none
Cc1ncc2c(c1CNC(=O)c1ccc3c(c1)OCO3)CCN(C(=O)/C=C/c1ccccc1Cl)C2	none
NCCNS(=O)(=O)c1cccc2c(Cl)cccc12	MARV entry inh 10µM, LASV entry inh inconclusive
c1ccc2c(c1)OCCOCCOCCOCCO2	none
O=c1ccc2cc(O)c(O)cc2o1	none
CCc1cc2c(nc1CC)CCN(CCC(C)=NO[C@@H]1O[C@H](COC(C)=O)[C@@H](OC(C)=O)[C@H](OC(C)=O)[C@@H]1OC(C)=O)C2	none
Cc1c(C(=O)NCC2(N3CCCCC3)CCCC2)cnn1-c1nccc(-c2ccccc2F)n1	none
COc1ccccc1-c1cc2c(c3c1ccn3C)C1CCC2O1 (centres undefined)	none
COc1cc2c(cc1OC)[C@@H]1O[C@](CCCCN3C(=O)c4ccccc4C3=O)(C2)Oc2cc(C)n(Cc3ccccc3)c(=O)c21	none
C[C@H]1C(c2ccc(F)cc2)=NN(c2ccccc2)[C@@H]1CO	none
CC(=O)O[C@@H]1C[C@@]2(C)C(c3ccoc3)C[C@H]3O[C@]32[C@]2(C)C(=O)C(O)=C3C(C)(C)C(=O)C=C[C@]3(C)C12 (some centres undefined)	MARV entry inh 8.9µM, LASV entry inh 8.9µM
CN1C(=O)[C@]23CC4=CC=C[C@H](O)[C@H]4N2C(=O)[C@@]1(CO)SS3	MARV entry inh 1.4µM, LASV entry inh 2.5µM
CC(C)/C(O)=C1/C(=O)OC(c2ccoc2)[C@@]2(C)C(O)C(O)[C@@]34OC5(C)OC67CC(C)(C(O)[C@@]6(O)C(O)[C@@]3(O5)C12)C(CC(=O)O)[C@@]74C (some centres undefined)	none
CS(=O)(=O)CCNCc1nc(-c2ccc3ncnc(Nc4ccc(OCc5cccc(F)c5)c(Cl)c4)c3c2)cs1	none
O=C1c2ccccc2CC[C@H]1CNCCc1ccc(O)cc1	LASV entry inh inconclusive
Cc1nc(Nc2ncc(C(=O)Nc3c(C)cccc3Cl)s2)cc(N2CCN(CCO)CC2)n1	MARV entry inh 13µM, LASV entry inh inconclusive
COc1ccc(CCN2CCC(Nc3nc4ccccc4n3Cc3ccc(F)cc3)CC2)cc1	MARV entry inh 4µM, LASV entry inh 32µM!
O=c1cc(-c2cccc(O)c2)oc2ccc(O)cc12	LASV entry inh inconclusive
C[C@@]12CC[C@H](O)C[C@@H]1CC[C@H]1[C@H]2CC[C@@]2(C)[C@@H](C3=CC(=O)OC3)CC[C@]12O	MARV entry inh 1µM, LASV entry inh 0.89µM
CC(C)CON=C1C[C@@H](O)[C@@H](O)[C@@H]2[C@H]3C(=O)N(C[C@@H]4CCCO4)C(=O)[C@@H]3CC[C@H]12	none
O=c1cc(-c2ccc(O)cc2)oc2cc(O)c([C@@H]3O[C@H](CO)[C@@H](O)[C@H](O)[C@H]3O)c(O)c12	none
C=CCOC(=O)C1(C(NC(=O)OC)c2ccccc2)C(=O)Cc2ccccc21 (centres undefined)	none
CN(C)CCOc1ccc(/C(=C(/CCCl)c2ccccc2)c2ccccc2)cc1	MARV entry inh inconclusive
CCN(CC)CCCCCCCCOC(=O)c1cc(OC)c(OC)c(OC)c1	MARV entry inh 13µM, LASV entry inh 25µM
C[C@@H]1[C@H]2CC[C@@H]3[C@@H]4CC=C5C[C@@H](N(C)C)CC[C@]5(C)[C@@H]4CC[C@@]32CN1C	MARV entry inh 5.62µM
Nc1c(N=Nc2ccc(-c3ccc(N=Nc4cc(S(=O)(=O)O)c5ccccc5c4N)cc3)cc2)cc(S(=O)(=O)O)c2ccccc12	MARV entry inh 13µM
O=c1c2ccccc2nc2n1CCc1c-2[nH]c2ccccc12	none
Cn1c(=O)[nH]c2nc[nH]c2c1=O	none
C[C@H]1C[C@H](C)C(=O)[C@@H]([C@H](O)CC2CC(=O)NC(=O)C2)C1	MARV entry inh inconclusive, LASV entry inh 3.2µM
